# Laboratory results reported in PubChem BioAssay (NCATS).
# Several values for one entry are separate records, joined by “and”; a condition that tells them apart may be missing. Equal values may be shown once. Records with an inconclusive call do not appear. Entries that show only a call come without a potency. Activity calls are given as the source filed them. Unless noted, the call rests on the fitted dose curve; in most records, active means well fitted curve in the direction sought with a large enough effect; inconclusive means small, poorly fitted or top-dose-only effect, or another doubt; inactive means no such curve, though single readings can be large; an effect the other way counts as inactive or inconclusive.
# Tests used:
# [1] = biological target: Voltage-gated inwardly rectifying potassium channel KCNH2 (Homo sapiens) (UniProt Q12809); assay: qHTS Assay for Small Molecule Inhibitors of the Human hERG Channel Activity (AID 588834);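 further: lower thallium flux fluorescence means stronger hERG block; nearly all actives have a fitted effect of over 50% in size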
# Chain of Voltage-gated inwardly rectifying potassium channel KCNH2 (Homo sapiens) (Q12809 whole entry, looked up): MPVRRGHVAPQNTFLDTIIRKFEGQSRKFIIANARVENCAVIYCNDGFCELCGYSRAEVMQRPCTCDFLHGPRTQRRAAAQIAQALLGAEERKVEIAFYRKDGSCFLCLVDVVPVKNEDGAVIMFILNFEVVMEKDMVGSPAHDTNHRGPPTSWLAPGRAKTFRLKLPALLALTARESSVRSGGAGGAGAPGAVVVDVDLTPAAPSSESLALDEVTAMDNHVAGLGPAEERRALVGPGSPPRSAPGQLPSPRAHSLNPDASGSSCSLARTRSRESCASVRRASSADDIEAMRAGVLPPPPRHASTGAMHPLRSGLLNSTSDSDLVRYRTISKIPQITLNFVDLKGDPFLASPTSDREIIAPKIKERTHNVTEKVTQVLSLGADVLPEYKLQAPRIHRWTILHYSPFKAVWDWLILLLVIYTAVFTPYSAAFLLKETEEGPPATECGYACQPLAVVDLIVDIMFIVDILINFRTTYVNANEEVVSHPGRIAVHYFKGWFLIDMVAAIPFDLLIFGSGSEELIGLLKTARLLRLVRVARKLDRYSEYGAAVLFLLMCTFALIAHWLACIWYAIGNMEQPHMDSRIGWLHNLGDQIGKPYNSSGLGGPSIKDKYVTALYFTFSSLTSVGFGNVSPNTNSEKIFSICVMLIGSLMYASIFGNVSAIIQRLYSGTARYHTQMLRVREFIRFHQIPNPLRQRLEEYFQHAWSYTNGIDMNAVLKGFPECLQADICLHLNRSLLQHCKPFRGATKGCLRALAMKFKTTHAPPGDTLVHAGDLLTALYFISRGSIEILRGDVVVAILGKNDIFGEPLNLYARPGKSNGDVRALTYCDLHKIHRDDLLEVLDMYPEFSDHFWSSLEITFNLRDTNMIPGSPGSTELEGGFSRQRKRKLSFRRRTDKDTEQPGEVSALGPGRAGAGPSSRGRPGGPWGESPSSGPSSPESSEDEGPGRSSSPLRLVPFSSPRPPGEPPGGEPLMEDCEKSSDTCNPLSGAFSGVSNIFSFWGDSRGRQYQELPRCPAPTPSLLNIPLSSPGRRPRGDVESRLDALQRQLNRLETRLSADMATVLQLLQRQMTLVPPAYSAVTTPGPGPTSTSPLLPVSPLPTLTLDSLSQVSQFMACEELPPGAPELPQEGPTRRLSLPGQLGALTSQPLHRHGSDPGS
# How it was run: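 Cells were infected with hERG-BacMam virus for 4 hrs at room temperature, grown overnight, then seeded at 2000/well. After dye loading and roughly 10 min compound treatment, thallium influx was triggered and fluorescence recorded.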
# [2] = biological target: Luciferin 4-monooxygenase (Photinus pyralis) (UniProt P08659); assay: Biochemical firefly luciferase enzyme assay for NPC (AID 624030); further: nearly all actives have a fitted effect of over 70% in size
# Chain of Luciferin 4-monooxygenase (Photinus pyralis) (P08659 whole entry, looked up): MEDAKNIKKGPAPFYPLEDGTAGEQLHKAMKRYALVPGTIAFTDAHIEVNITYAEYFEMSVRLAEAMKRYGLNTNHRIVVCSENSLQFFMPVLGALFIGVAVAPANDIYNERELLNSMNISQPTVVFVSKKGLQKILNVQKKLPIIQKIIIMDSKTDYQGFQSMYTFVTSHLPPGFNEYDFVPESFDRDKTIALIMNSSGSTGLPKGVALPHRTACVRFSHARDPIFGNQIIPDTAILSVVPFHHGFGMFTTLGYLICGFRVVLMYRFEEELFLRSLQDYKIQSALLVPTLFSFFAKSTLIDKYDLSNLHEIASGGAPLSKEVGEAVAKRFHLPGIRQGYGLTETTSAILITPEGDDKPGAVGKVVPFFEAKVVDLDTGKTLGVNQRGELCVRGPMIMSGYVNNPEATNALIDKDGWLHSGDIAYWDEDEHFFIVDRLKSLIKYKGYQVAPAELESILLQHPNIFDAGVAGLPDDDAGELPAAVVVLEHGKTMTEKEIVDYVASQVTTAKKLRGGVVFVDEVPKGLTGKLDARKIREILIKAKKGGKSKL
# How it was run: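 Direct inhibition of firefly luciferase enzyme (10 nM final, 50 mM Tris Acetate) assessed by luminescence within 5 minutes. Percent activity scaled between DMSO and PTC124 positive control, with concentration-effect curves classified by fit quality and response.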
# [3] = S16 Schwann cell viability assay (CellTiter-Glo assay) (AID 624031); further: nearly all actives have a fitted effect of over 70% in size
# How it was run: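 Counter-screen for cytotoxicity: parental S16 rat Schwann cells lacking the PMP22 reporters, treated 24 h with compound, viability from cellular ATP by CellTiter-Glo luminescence, normalized to DMSO (0%) and no-cell wells.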
# [4] = S16 Schwann cell PMP22 intronic element firefly luciferase assay (AID 624032); further: nearly all actives have a fitted effect of over 30% in size
# How it was run: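 Luciferase reporter of PMP22 intronic-element expression in stably transfected S16 rat Schwann cells, read by ONE-Glo luminescence after 24 h compound exposure at 37 C. Activity scaled between DMSO (0%) and positive-control PTC124; concentration-effect curves quality-classified.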
# [5] = biological target: Glutaminase kidney isoform, mitochondrial (Homo sapiens) (UniProt O94925); assay: qHTS for Inhibitors of Glutaminase (GLS): LOPAC Validation (AID 624146); further: nearly all actives have a fitted effect of over 60% in size
# Chain of Glutaminase kidney isoform, mitochondrial (Homo sapiens) (O94925 whole entry, looked up, canonical isoform): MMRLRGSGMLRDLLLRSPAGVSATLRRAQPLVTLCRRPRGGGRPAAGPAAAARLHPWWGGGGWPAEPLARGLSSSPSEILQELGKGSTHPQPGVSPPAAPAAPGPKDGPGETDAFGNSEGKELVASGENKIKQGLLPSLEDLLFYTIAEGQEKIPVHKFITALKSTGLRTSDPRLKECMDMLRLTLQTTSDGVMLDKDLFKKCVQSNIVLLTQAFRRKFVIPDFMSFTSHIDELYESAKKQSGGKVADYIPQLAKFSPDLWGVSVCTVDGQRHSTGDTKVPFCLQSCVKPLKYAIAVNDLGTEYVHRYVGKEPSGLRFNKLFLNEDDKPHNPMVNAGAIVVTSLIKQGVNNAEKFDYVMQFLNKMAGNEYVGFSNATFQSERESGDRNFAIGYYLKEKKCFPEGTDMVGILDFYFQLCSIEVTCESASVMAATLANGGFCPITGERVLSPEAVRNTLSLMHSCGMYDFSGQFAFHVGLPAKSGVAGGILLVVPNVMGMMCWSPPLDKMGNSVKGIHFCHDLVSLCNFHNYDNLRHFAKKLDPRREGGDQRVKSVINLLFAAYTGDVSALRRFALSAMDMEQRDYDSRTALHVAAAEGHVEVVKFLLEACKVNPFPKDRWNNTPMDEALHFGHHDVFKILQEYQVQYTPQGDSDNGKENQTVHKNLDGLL
# How it was run: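 Enzyme dispensed in phosphate buffer (45 mM, pH 8.2, 0.02% Tween-20), compounds pinned in, then 1 mM L-glutamine solution and the glutamate oxidase–HRP–Amplex Red mix added; fluorescence read immediately and again after 30 min at room temperature.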
# [6] = S16 Schwann cell PMP22 intronic element beta-lactamase assay (AID 624044; calls by dose curve; further: nearly all actives have a fitted effect of over 15% in size)
# How it was run: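 Beta-lactamase reporter under a PMP22 intronic regulatory element in stable S16 rat Schwann cells; 24 h compound exposure. 460 nm blue signal normalized between DMSO (0%) and potassium clavulanate, with 535 nm FRET tracking viability; curves classed by r2 and response.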
# Potency means the concentration at half of the fitted maximal effect.
smiles,measurement,setting,value
OCCN(CCO)c1nc(N2CCCCC2)c2nc(N(CCO)CCO)nc(N3CCCCC3)c2n1,Potency,[1],inactive
same,Potency,[2],inactive
same,Potency,[3],inactive
same,Potency,[4],10.2 µM (active)
same,Potency,[5],inactive
CC1(CN2CCC(n3c(=O)[nH]c4ccccc43)CC2)OCc2ccccc2-n2cccc21 (stereo unspecified),Potency,[1],11.2 µM (active)
same,Potency,[2],inactive
CN1C(C(=O)Nc2ccccn2)=C(O)c2ccccc2S1(=O)=O,Potency,[1],inactive
same,Potency,[2],inactive
same,Potency,[3],inactive
same,Potency,[4],inactive
same,Potency,[5],inactive
CN(C)c1nc(N(C)C)nc(N(C)C)n1,Potency,[1],inactive
same,Potency,[2],inactive
same,Potency,[3],inactive
same,Potency,[4],inactive
same,Potency,[6],inactive
same,Potency,[5],inactive
Cc1cc(C(C)(C)C)c(O)c(C)c1CC1=NCCN1,Potency,[1],11.2 µM (active)
same,Potency,[2],inactive
same,Potency,[4],inactive
NC(=O)NO,Potency,[1],inactive
same,Potency,[2],inactive
same,Potency,[4],inactive
same,Potency,[5],8.91 µM (active)
C[C@@H]1CC(=O)NN=C1c1ccc(NN=C(C#N)C#N)cc1,Potency,[1],inactive
CC(C)(C)C(=O)Oc1ccc(S(=O)(=O)Nc2ccccc2C(=O)NCC(=O)O)cc1,Potency,[1],inactive
same,Potency,[2],inactive
same,Potency,[4],inactive
same,Potency,[6],inactive
CCOC(=O)c1ncn2c1CN(C)C(=O)c1cc(F)ccc1-2,Potency,[1],inactive
same,Potency,[2],inactive
same,Potency,[4],inactive
same,Potency,[5],inactive
NCCCCCC(=O)O,Potency,[1],inactive
same,Potency,[2],inactive
same,Potency,[4],inactive
same,Potency,[5],inactive
CC12CC3CC(C)(C1)CC(N)(C3)C2,Potency,[1],inactive
same,Potency,[2],inactive
same,Potency,[4],inactive
same,Potency,[5],inactive
CS(=O)(=O)Nc1ccc([N+](=O)[O-])cc1Oc1ccccc1,Potency,[1],inactive
same,Potency,[2],inactive
same,Potency,[4],inactive
COc1ccccc1N1CCN(CC(O)COc2cccc3ccccc23)CC1 (stereo unspecified),Potency,[1],3.16 µM (active) and 794 nM (active)
same,Potency,[2],inactive
Clc1ccccc1C(c1ccccc1)(c1ccccc1)n1ccnc1,Potency,[1],10 µM (active) and 11.2 µM (active)
same,Potency,[2],inactive
same,Potency,[6],inactive
same,Potency,[5],inactive
CCOC(=O)Nc1ccc(NCc2ccc(F)cc2)nc1N,Potency,[1],14.1 µM (active)
same,Potency,[2],inactive
same,Potency,[6],inactive
same,Potency,[5],12.6 µM (active)
Cn1ccc2cc3c(cc21)CCN3C(=O)Nc1cccnc1,Potency,[1],inactive
same,Potency,[2],6.42 µM (active)
same,Potency,[4],inactive
COc1ccccc1OCCNCC(O)COc1cccc2[nH]c3ccccc3c12 (stereo unspecified),Potency,[2],inactive
same,Potency,[4],25.6 µM (active)
same,Potency,[6],inactive
same,Potency,[5],inactive
CN1CCC(=C2c3ccccc3CC(=O)c3sccc32)CC1,Potency,[2],inactive
CN(C)C(=O)C(CCN1CCC(O)(c2ccc(Cl)cc2)CC1)(c1ccccc1)c1ccccc1,Potency,[2],inactive
same,Potency,[5],inactive
COc1ccc(C2CNC(=O)C2)cc1OC1CCCC1 (stereo unspecified),Potency,[1],inactive
same,Potency,[5],inactive
COc1cc2nc(N3CCN(C(=O)c4ccco4)CC3)nc(N)c2cc1OC,Potency,[1],inactive
same,Potency,[2],inactive
same,Potency,[5],inactive
CN1CCN(CCCN2c3ccccc3Sc3ccc(Cl)cc32)CC1,Potency,[2],inactive
CCc1cccc2c3c([nH]c12)C(CC)(CC(=O)O)OCC3 (stereo unspecified),Potency,[1],inactive
same,Potency,[5],inactive
CN(C)C(=N)N=C(N)N,Potency,[2],inactive
same,Potency,[4],inactive
CCCCc1oc2ccccc2c1C(=O)c1cc(I)c(OCCN(CC)CC)c(I)c1,Potency,[2],inactive
same,Potency,[4],28.7 µM (active)
same,Potency,[5],inactive
Nc1nnc(-c2cccc(Cl)c2Cl)c(N)n1,Potency,[2],inactive
same,Potency,[4],inactive
same,Potency,[6],inactive
same,Potency,[5],inactive
CN(C)CCCN1c2ccccc2CCc2ccc(Cl)cc21,Potency,[2],inactive
same,Potency,[5],inactive
Cc1cc(C(C)(C)C)cc(C)c1CC1=NCCN1,Potency,[2],inactive
same,Potency,[3],inactive
same,Potency,[4],inactive
same,Potency,[5],inactive
CCN1CCCC1CNC(=O)c1cc(S(=O)(=O)CC)c(N)cc1OC (stereo unspecified),Potency,[2],inactive
same,Potency,[5],inactive
CN(CCOc1ccc(NS(C)(=O)=O)cc1)CCc1ccc(NS(C)(=O)=O)cc1,Potency,[2],inactive
same,Potency,[4],inactive
CN1CCN(C2=Nc3cc(Cl)ccc3Nc3ccccc32)CC1,Potency,[6],inactive
same,Potency,[5],inactive
CCCNCC(O)COc1ccccc1C(=O)CCc1ccccc1 (stereo unspecified),Potency,[2],inactive
same,Potency,[4],25.6 µM (active)
CN1CCC(=C2c3ccccc3C=Cc3ccccc32)CC1,Potency,[2],inactive
same,Potency,[5],inactive
CC[C@@]1(O)C(=O)OCc2c1cc1n(c2=O)Cc2cc3c(CN(C)C)c(O)ccc3nc2-1,Potency,[2],inactive
same,Potency,[4],0.51 µM (active)
same,Potency,[6],15.8 µM (active)
CN1C2CCC1CC(OC(=O)C(CO)c1ccccc1)C2 (stereo unspecified),Potency,[5],inactive
O=C(C1CCCCC1)N1CC(=O)N2CCc3ccccc3C2C1 (stereo unspecified),Potency,[1],inactive
same,Potency,[5],inactive
O=C1Cc2cc(CCN3CCN(c4nsc5ccccc45)CC3)c(Cl)cc2N1,Potency,[2],inactive
same,Potency,[5],inactive
O=c1c(O)c(-c2ccc(O)c(O)c2)oc2cc(O)cc(O)c12,Potency,[1],inactive
same,Potency,[3],inactive
same,Potency,[4],inactive
same,Potency,[6],inactive
CN1CCN2c3ccccc3Cc3ccccc3C2C1 (stereo unspecified),Potency,[2],inactive
same,Potency,[3],inactive
same,Potency,[4],inactive
same,Potency,[6],inactive
same,Potency,[5],inactive
Cc1ccccc1N1C(=O)c2cc(S(N)(=O)=O)c(Cl)cc2NC1C (stereo unspecified),Potency,[2],inactive
same,Potency,[5],inactive
COc1cc2nc(N(C)CCCNC(=O)C3CCCO3)nc(N)c2cc1OC (stereo unspecified),Potency,[1],inactive
same,Potency,[5],inactive
CC1COc2c(N3CCN(C)CC3)c(F)cc3c(=O)c(C(=O)O)cn1c23 (stereo unspecified),Potency,[1],inactive
same,Potency,[5],inactive
Fc1ccc([C@@H]2CCNC[C@H]2COc2ccc3c(c2)OCO3)cc1,Potency,[5],inactive
O=C1c2c(O)ccc(O)c2C(=O)c2c(NCCNCCO)ccc(NCCNCCO)c21,Potency,[2],inactive
same,Potency,[3],inactive
same,Potency,[4],0.346 µM (active)
same,Potency,[5],3.55 µM (active)
CNCCCC12CCC(c3ccccc31)c1ccccc12,Potency,[2],inactive
same,Potency,[3],32.2 µM (active)
same,Potency,[4],32.2 µM (active)
same,Potency,[5],inactive
CC(C(=O)O)c1cccc(C(=O)c2ccccc2)c1 (stereo unspecified),Potency,[1],inactive
same,Potency,[5],inactive
COc1ccc(CCN(C)CCCC(C#N)(c2ccc(OC)c(OC)c2)C(C)C)cc1OC (stereo unspecified),Potency,[2],inactive
same,Potency,[3],inactive
same,Potency,[4],inactive
same,Potency,[5],inactive
Cc1cnc(C(=O)NCCc2ccc(S(=O)(=O)NC(=O)NC3CCCCC3)cc2)cn1,Potency,[2],inactive
same,Potency,[4],inactive
